Experimental data: ChEMBL document CHEMBL4513139, “CO-ADD screening of University of Strathclyde (UK) compounds”
Entries with a potency or affinity are not part of this list.

Columns and labels:
Klebsiella pneumoniae = conditions: Concentration 32 ug.mL-1; ASSAY_TEST Inhibition of Bacterial Growth; detection method Absorption (OD600); MEDIA CAMHB; plate type 384well; NBS; CORNING #3640; time 18 hr
Candida albicans = conditions: 32 ug/mL
Cryptococcus neoformans = conditions: Concentration 32 ug.mL-1; ASSAY_TEST Inhibition of Fungal Growth; detection method Resazurin; Absorption (OD600-OD570); plate type 384well; NBS; CORNING #3640

SMILES	Inhibition (Klebsiella pneumoniae)	Inhibition (Candida albicans)	Inhibition (Cryptococcus neoformans)
CCOC(=O)c1cc(NC(=O)c2cc(NC(=O)c3sc(N)nc3C(F)(F)F)cn2C)cn1C	7.86%	4.58%	-88.19%
Cc1ncc(CNc2ccccc2F)c(N)n1	12.81%	1.65%	-54.68%
CN(C)CCCNC(=O)c1cc(NC(=O)c2cc(NC(=O)c3cc(NC(=N)c4ccccc4)cn3C)cn2C)cn1C.O=C(O)C(F)(F)F.O=C(O)C(F)(F)F	1.31%	0.01%	-106.51%
Cn1cc(NC(=O)c2cc(NC(=O)c3cc(NC(=O)c4ccc(Cl)cc4Cl)cn3C)cn2C)cc1C(=O)NCCN1CCOCC1.O=C(O)C(F)(F)F	11.99%	9.71%	9.62%
Cc1ncc(Cn2cc(CCCN)nn2)c(N)n1.Cl	-8.29%	3.42%	-41.75%
Cn1cc(NC(=O)c2cc(NC(=O)c3ccc(/C=C/c4cccc(F)c4)cc3)cn2C)cc1C(=O)NCCN1CCOCC1.O=C(O)C(F)(F)F	-2.66%	24.2%	–
CC(C)CCc1sc(NC(=O)c2cc(NC(=O)c3cc(NC(=O)c4ccc(C(=O)O)cc4)cn3C)cn2C)nc1C(=O)NCCCN(C)C.O=C(O)C(F)(F)F	-0.94%	8.07%	-119.21%
COC(=O)CCC(=O)Nc1cc(C(=O)Nc2cc(C(=O)NCCCN(C)C)n(C)c2)n(C)c1.O=C(O)C(F)(F)F	-5.32%	0.6%	-50.28%
COCCOC1CCN(C(=O)c2cc(NC(=O)c3cc(NC(=O)c4ccc(/C=C/c5cnc6ccccc6c5)cc4)cn3C)cn2C)CC1	10.84%	3.83%	112.33%
Cn1cc(NC(=O)c2cc(NC(=O)c3sc(N)nc3C(F)(F)F)cn2C)cc1C(=O)NCCC(=N)N.O=C(O)C(F)(F)F	-8.6%	5.72%	-104.75%
CC(C)CCc1sc(NC(=O)c2cc(NC(=O)c3ccc(/C=C/c4cc5ccccc5nc4Cl)cc3)cn2C)nc1C(=O)NCCN1CCOCC1.O=C(O)C(F)(F)F	-4.36%	2.62%	-70.82%
COC(=O)c1ccc(C(=O)Nc2cc(C(=O)Nc3cc(C(=O)NCCCN(C)C)n(C)c3)n(C)c2)cc1.O=C(O)C(F)(F)F	6.59%	1.31%	-107.28%
COC(=O)c1ccc(C(=O)Nc2cc(C(=O)Nc3cc(C(=O)NCCN4CCOCC4)n(C)c3)n(C)c2)cc1.O=C(O)C(F)(F)F	8.44%	7.27%	-98.27%
COc1ccc(/C=C(/C(=O)Nc2cc(C(=O)Nc3cc(C(=O)NCCCN(C)C)n(C)c3)n(C)c2)c2ccc(OC)cc2)cc1.O=C(O)C(F)(F)F	4.2%	1.83%	-5.3%
COc1cccc(/C=C/c2ccc(C(=O)Nc3cc(C(=O)Nc4cc(C(=O)NCCN(C)C)n(C)c4)n(C)c3)cc2)c1.O=C(O)C(F)(F)F	26.76%	28.1%	101.07%
Cc1ncc(CNc2ccc(C(F)(F)F)cc2)c(N)n1	1.98%	0.52%	-31.34%
COCCOC1CCN(C(=O)c2cc(NC(=O)c3cc(NC(=O)c4ccc(/C=C/c5ccc(OC)cc5)cc4)cn3C)cn2C)CC1.O=S(=O)(O)O	1.91%	3.1%	97.19%
CCOC(=O)CCC(NC(=O)c1ccc(NCc2cn(Cc3cnc(C)nc3N)nn2)cc1)C(=O)OCC (stereo not given)	-10.59%	5.67%	-67.67%
Cn1cc(NC(=O)c2cc(NC(=O)CCC(=O)O)cn2C)cc1C(=O)NCCN1CCOCC1.O=C(O)C(F)(F)F	14.45%	1.67%	-38.65%
COC(=O)CCC(=O)Nc1cc(C(=O)Nc2cc(C(=O)NCCN3CCOCC3)n(C)c2)n(C)c1.O=C(O)C(F)(F)F	8.45%	1.41%	-63.38%
CC(C)CCc1sc(NC(=O)c2cc(NC(=O)c3cc(NC(=O)CCC(=O)O)cn3C)cn2C)nc1C(=O)NCCCN(C)C.O=C(O)C(F)(F)F	2.15%	2.8%	-103.67%
Cc1ncc(CO)c(N)n1	-2.19%	-0.12%	-45.32%
CCOC(=O)c1cc(NC(=O)c2cc(NC(=O)c3nc(N)sc3CCC(C)C)cn2C)cn1C	9.93%	2.98%	-84.96%
CN(C)CCCNC(=O)c1cc(NC(=O)c2cc(NC(=O)c3ccc(C(=O)O)cc3)cn2C)cn1C.O=C(O)C(F)(F)F	8.35%	15.6%	-106.52%
Cc1ncc(Cn2cc(CCCO)nn2)c(N)n1	-1.34%	0.26%	-29.76%
CN(C)CCCNC(=O)c1cc(NC(=O)c2cc(NC(=O)CCC(=O)O)cn2C)cn1C.O=C(O)C(F)(F)F	6.24%	0.85%	-54.8%

SMILES	Inhibition (Klebsiella pneumoniae)	Inhibition (Candida albicans)	Inhibition (Cryptococcus neoformans)
CC(C)CCn1cc(NC(=O)c2cc(NC(=O)c3cc(NC(=N)c4ccccc4)cn3C)cn2C)cc1C(=O)NCCCN(C)C.O=C(O)C(F)(F)F.O=C(O)C(F)(F)F	2.69%	0.79%	-53.65%
CC(C)c1sc(NC(=O)c2cc(NC(=O)c3cc(NC(=O)c4cnc(Cl)c(Cl)c4)cn3C)cn2C)nc1C(=O)NCCCN(C)C.O=C(O)C(F)(F)F	-2.83%	7.37%	12.34%
COc1cccc(C(=N)Nc2cc(C(=O)Nc3cc(C(=O)Nc4cc(C(=O)NCCCN(C)C)n(C)c4)n(C)c3)n(C)c2)c1.O=C(O)C(F)(F)F.O=C(O)C(F)(F)F	5.64%	0.48%	-103.02%
CC(C)c1sc(N)nc1C(=O)Nc1cc(C(=O)NCCN2CCOCC2)n(C)c1.O=C(O)C(F)(F)F	8.18%	3.26%	-97.94%
Cc1ncc(Cn2cc(CO)nn2)c(N)n1	-6.43%	1.92%	-37.01%
Cc1ncc(CNc2ccc(Cl)cc2)c(N)n1	5.04%	-0.54%	-54.67%
CC(=N)Nc1cc(C(=O)Nc2cc(C(=O)Nc3cc(C(=O)NCCN4CCOCC4)n(C)c3)n(C)c2)n(C)c1.O=C(O)C(F)(F)F.O=C(O)C(F)(F)F	13.68%	2.29%	-100.58%
Cc1ncc(Cn2cc(CCCCO)nn2)c(N)n1	1.98%	2.99%	-60.21%
CC(=O)N(C(C)=O)c1cc(C(=O)Nc2cc(C(=O)NCCC(=N)N)n(C)c2)n(C)c1.O=C(O)C(F)(F)F	5.82%	3.85%	87.54%
CCOC(=O)c1cc(NC(=O)c2cc(NC(=O)c3nc(N)sc3C(C)C)cn2C)cn1C	11.43%	4.33%	-54.98%
COC(=O)c1ccc(C(=O)Nc2cc(C(=O)Nc3cc(C(=O)NCCC(=N)N)n(C)c3)n(C)c2)cc1.O=C(O)C(F)(F)F	7.16%	5.42%	-78.85%
Cc1ncc(CNc2ccc(F)cc2)c(N)n1	12.64%	4.55%	-57.63%
COc1cccc(C(=N)Nc2cc(C(=O)Nc3cc(C(=O)Nc4cn(CCCN(C)C)cn4)n(C)c3)n(C)c2)c1.O=C(O)C(F)(F)F.O=C(O)C(F)(F)F	25.01%	0.2%	-90.24%
CC(C)c1sc(N)nc1C(=O)Nc1cc(C(=O)Nc2cc(C(=O)NCCN3CCOCC3)n(C)c2)n(C)c1.O=C(O)C(F)(F)F	-2.63%	3.25%	-112.04%
COc1cccc(C(=N)Nc2cc(C(=O)Nc3cc(C(=O)NCCC(=N)N)n(C)c3)n(C)c2)c1.O=C(O)C(F)(F)F.O=C(O)C(F)(F)F	100.7%	39.3%	101.54%
CC(=O)Nc1cc(C(=O)Nc2cc(C(=O)Nc3cc(C(=O)NCCCN(C)C)n(C)c3)n(C)c2)n(C)c1.O=C(O)C(F)(F)F	11.92%	0.65%	-116.29%
CN(C)CCCNC(=O)c1cc(NC(=O)c2cc(NC(=O)c3cc4ccccc4cn3)cn2C)cn1C.O=C(O)C(F)(F)F	12.4%	3.58%	-81.77%
Cc1ccc(S(=O)(=O)NCCc2cn(Cc3cnc(C)nc3N)nn2)cc1	1.07%	3.05%	-48.53%
Cc1ncc(CNc2cccc(F)c2)c(N)n1	9.56%	1.91%	-50.34%
CC(C)CCc1sc(N)nc1C(=O)Nc1cc(C(=O)Nc2cc(C(=O)NCCN3CCOCC3)n(C)c2)n(C)c1.O=C(O)C(F)(F)F	5.14%	4.42%	-77.2%
Cc1ncc(Cn2cc(CC(N)C(=O)O)nn2)c(N)n1.Cl (stereo not given)	-13.87%	2.15%	-37.7%
CN(C)CCCNC(=O)c1cc(NC(=O)c2cc(NC(=O)c3cc(NC(=N)N)cn3C)cn2C)cn1C.O=C(O)C(F)(F)F.O=C(O)C(F)(F)F	7.81%	2.03%	-105.56%
Cc1ncc(Cn2cc(CCO)nn2)c(N)n1	-3.23%	0.2%	-50.84%
CC(C)CCc1sc(NC(=O)c2cc(NC(=O)c3ccc(/C=C/c4cc5ccccc5nc4On4nnc5ccccc54)cc3)cn2C)nc1C(=O)NCCN1CCOCC1.O=C(O)C(F)(F)F	-11.86%	12.3%	0.39%
Cc1ncc(Cn2cc(CCC(=O)O)nn2)c(N)n1.O=C(O)C(F)(F)F	-1.46%	2.33%	-50.97%
COC(=O)CCC(=O)Nc1cc(C(=O)Nc2cc(C(=O)NCCC(=N)N)n(C)c2)n(C)c1.O=C(O)C(F)(F)F	5.44%	2.68%	-68.45%
